In the supplement of paper PMC11219838:
A number with no mark means an inactive call.

System: Caenorhabditis elegans dauer (daf-2(e1370))
Test: proportion of mobile C. elegans dauer larvae relative to DMSO control (fraction of DMSO control); higher = more viable, less nematicidal, active = 0.63 or less; extreme values may be limits of the assay
Settings: 60 µM; 5 days; temperature: 20 °C
Description: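 DODA library (846 commercial 1,3,4- and 1,2,4-oxadiazole compounds plus commercial nematicide controls) screened at a single dose of 60 µM (0.6% DMSO) in 96-well plates, two biological replicates. Read-outs: C. elegans N2 L1 survival/reproduction score at day 6, 20 °C (0: 0-10 worms, 1: 11-20, 2: 21-50, 3: >50, 4: overgrown/starved). C. elegans daf-2 dauer, D. dipsaci and M. hapla J2 mobility at day 5, 20 °C, and P. penetrans mobility at day 5, 20 °C, each relative to DMSO controls. M. hapla egg hatching at day 12, 25 °C, relative to the mean of 8 DMSO wells on the same plate.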

SMILES | proportion of mobile C. elegans dauer larvae
CC(C)NC(=O)N1CC(=O)N(c2cc(Cl)cc(Cl)c2)C1=O [iprodione] | 1
O=C(NCCc1ncc(C(F)(F)F)cc1Cl)c1ccccc1C(F)(F)F [fluopyram] | 0 (active)
CC[C@H](C)[C@H]1O[C@]2(C=C[C@@H]1C)C[C@@H]1C[C@@H](C/C=C(\C)[C@@H](O[C@H]3C[C@H](OC)[C@@H](O[C@H]4C[C@H](OC)[C@@H](O)[C@H](C)O4)[C@H](C)O3)[C@@H](C)/C=C/C=C3\CO[C@@H]4[C@H](O)C(C)=C[C@@H](C(=O)O1)[C@]34O)O2.CO[C@H]1C[C@H](O[C@H]2[C@H](C)O[C@@H](O[C@@H]3/C(C)=C/C[C@@H]4C[C@@H](C[C@]5(C=C[C@H](C)[C@@H](C(C)C)O5)O4)OC(=O)[C@@H]4C=C(C)[C@@H](O)[C@H]5OC/C(=C\C=C\[C@@H]3C)[C@]54O)C[C@@H]2OC)O[C@@H](C)[C@@H]1O [abamectin] | 0.242 (active)
CNC(=O)O/N=C(\SC)C(=O)N(C)C [oxamyl] | 1
